Source: PubChem BioAssay
Sampled rows, rich in hits. Any-hit rate of the full collection: about 6.6%.
FBA Mtb inh – Mtb fructose-bisphosphate aldolase inhibition; P9WQA3; purified M. tuberculosis FBA, fluorescence read-out; inhibition, % at 1 µM; 360,000 compounds, 2.3% hits; in the data active means inhibition above about 27%;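 further: 0% = vehicle and 100% = reference inhibitor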
Target sequence (P9WQA3 whole entry, looked up): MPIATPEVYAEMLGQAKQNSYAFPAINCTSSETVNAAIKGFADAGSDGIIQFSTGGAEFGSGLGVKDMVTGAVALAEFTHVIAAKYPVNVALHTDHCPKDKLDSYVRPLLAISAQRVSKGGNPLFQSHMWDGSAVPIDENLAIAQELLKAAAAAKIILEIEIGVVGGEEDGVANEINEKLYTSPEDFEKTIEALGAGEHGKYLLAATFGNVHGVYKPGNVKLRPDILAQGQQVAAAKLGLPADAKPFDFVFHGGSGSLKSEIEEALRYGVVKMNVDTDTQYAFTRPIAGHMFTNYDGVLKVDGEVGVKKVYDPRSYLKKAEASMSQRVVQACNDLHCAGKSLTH
Autofluor counter – flagged as autofluorescent in microsphere protease counterscreen; compound autofluorescence counterscreen, microsphere flow cytometry; hits give high values; fluorescence intensity (no concentration beside the values); 360,000 compounds, 3.1% hits; in the data active means fluorescence intensity above about 16000; inconclusive means no clear call, values can overlap the other calls
GDH-TPI inh – GDH-TPI coupled enzyme inhibition counter-screen. GDH-TPI coupled enzyme counterscreen, NADH absorbance. inhibition, % at 4.8 µM. 360,000 compounds, 1.2% hits; in the data active means inhibition above about 30%;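 further: 0% = DMSO wells and 100% = wells lacking the enzyme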
BoNT-A LC inh2 – blocks Botulinum neurotoxin A light chain protease. multiplex microsphere protease substrate cleavage, flow cytometry. inhibition, % at 10 µM. 360,000 compounds, 0.17% hits; further: plate controls were buffer without enzyme for full effect and enzyme alone for no effect
BoNT-F LC inh – BoNT F light chain protease inhibition | Multiplex microsphere protease cleavage assay, flow cytometry | inhibition, % at 10 µM | 360,000 compounds, 0.22% hits; in the data active means inhibition above about 35%, passing the limit was not always enough; inconclusive means no clear call, values can overlap the other calls; further: plate controls were buffer without enzyme for full effect and enzyme alone for no effect
Anthrax LF prot – blocks Bacillus anthracis lethal factor protease; multiplex microsphere protease cleavage assay, LF; AID 588501; 360,000 compounds, 0.12% hits; P15917; inhibition, % at 10 µM; further: plate controls were buffer without enzyme for full effect and enzyme alone for no effect
An asterisk follows results filed as active; u = inconclusive. Unless noted, no stated cut-off is given here; in the data, active means inhibition above about 30%; inconclusive means no clear call, values can overlap the other calls; inactive means below that.

SMILES | FBA Mtb inh | Autofluor counter | GDH-TPI inh | BoNT-A LC inh2 | BoNT-F LC inh | Anthrax LF prot
CCOC(=O)C1=C(C)OC(N)=C(C#N)C1c1ccoc1 (stereo unspecified) | 1.4 | 16971* | 7.7 | -1.8 | -4.3 | -2.0
Cc1ccc(NC(=O)CSCC#N)cc1 | -1.9 | 18468* | 11.2 | u | -11.7 | -8.0
CCc1ccc(C2=NN(S(C)(=O)=O)C(c3cccs3)C2)cc1 (stereo unspecified) | 1.2 | 19673* | 15.8 | -1.5 | 2.2 | -3.4
Cc1ccc(CSCC(=O)Nc2ccc3c(c2)OCO3)cc1 | 2.2 | 22179* | 1.0 | 0.2 | -1.2 | -4.8
CSc1nncn1/N=C/c1ccc2c(c1)OCO2 | 0.6 | 23493* | 35.1* | -3.8 | -6.5 | -1.8
COc1ccc(CC(=O)NCCc2ccc(S(N)(=O)=O)cc2)cc1 | 1.8 | 19944* | 1.8 | u | 2.9 | 0.6
CC1(C)CC(=O)C2=C(C1)OC(N)=C(C#N)C2C#Cc1ccccc1 (stereo unspecified) | 3.0 | 2836 | 3.0 | 0.9 | 5.6 | -1.5
COc1ccc(C(=O)NCCN2C(=O)S/C(=C\c3cccnc3)C2=O)c(OC)c1OC | -0.8 | 2707 | 32.6* | 1.2 | 1.2 | 3.0
Cn1c2ccccc2c2c(C(=O)N3CCN(c4ccccc4)CC3)cn(C3CCCC3)c(=O)c21 | 6.0 | 3099 | 5.9 | -1.8 | -18.3 | -7.2
COc1ccc(N2CCN(C(=O)c3ccc(CNS(=O)(=O)c4ccc(C)cc4)cc3)CC2)cc1 | 0.5 | 6201 | -3.7 | -0.8 | -8.0 | 0.7
COC(=O)C1C2c3ccccc3OC1(C)N=c1s/c(=C/c3cnn(C)c3)c(=O)n12 (stereo unspecified) | 2.5 | 2890 | 14.2 | 0.1 | -4.7 | -3.8
Cn1c(Cc2ccccc2)nnc1SCC(=O)Nc1ccccc1 | 0.4 | 7070 | -2.5 | -3.4 | -14.9 | -3.7
CC1(C)Cc2c(cnn2-c2ccc(F)cc2)C(NC(=O)c2ccc(=O)oc2)C1 (stereo unspecified) | -2.0 | 5892 | 40.6* | 4.2 | -0.4 | 2.1
COc1ccc(Oc2ccc3c(C(F)(F)F)cc(C(F)(F)F)nc3n2)cc1 | -0.5 | 22263* | 4.8 | u | -2.0 | -0.4
COc1ccc(NC(=O)CSc2n[nH]c(N)n2)c([N+](=O)[O-])c1 | 1.5 | 23423* | 20.4 | -0.5 | 1.4 | -1.2
Cc1cccnc1NC(=O)c1nn(C)c2c1CS(=O)(=O)c1ccccc1-2 | -0.8 | 4702 | 1.9 | -0.4 | -6.8 | 2.6
Cc1ccc(-c2nnn(CC(=O)N(CC3CCCO3)C(C(=O)NC(C)(C)C)c3ccc(F)cc3)n2)o1 (stereo unspecified) | 1.0 | 22682* | 1.0 | u | -1.7 | -2.3
CC(C)C(=O)Nc1ccc(Cc2ccc(NC(=O)C(C)C)c(O)c2)cc1O | -2.0 | 16658* | 4.8 | -0.3 | -1.9 | -1.9
O=C1CC(N2CCN(Cc3ccccc3)CC2)C(=O)N1c1ccccc1 (stereo unspecified) | 1.9 | 23947* | -5.7 | -0.5 | 0.2 | -0.4
Cc1ccc(NC(=O)COC(=O)c2ccc(CN3CCCC3=O)cc2)c(Cl)c1 | -1.0 | 3332 | 18.9 | -1.1 | -1.7 | 0.4
CC(Oc1ccccc1)c1ccnc2nc(/N=C/N(C)C)nn12 (stereo unspecified) | 18.4 | 21790* | 9.6 | u | 6.1 | -1.7
COc1ccccc1NC(=O)OCC#CCOC(=O)Nc1ccccc1OC | 0.2 | 3181 | 7.1 | -1.4 | -15.4 | -2.1
O=C(OCC(=O)N1CCc2ccccc21)c1ccc(Cl)nc1 | -5.6 | 23913* | -2.5 | 0.4 | -1.9 | 0.8
Cc1ccccc1N=Cc1cccc(O)c1O | -5.4 | 2097 | 3.7 | -1.3 | -1.1 | -3.8
CS(=O)(=O)N1CCN(C(=O)c2ccc(Cl)s2)CC1 | -2.4 | 4306 | 3.2 | -1.0 | 3.2 | 2.6
SMILES | FBA Mtb inh | Autofluor counter | GDH-TPI inh | BoNT-A LC inh2 | BoNT-F LC inh | Anthrax LF prot
COc1cc(/C=N/Nc2nc(=O)[nH]nc2C)ccc1O | -5.9 | 4329 | 32.5* | -1.2 | -6.0 | -6.3
Cc1cc2c(c(Sc3ccccc3)n1)C(=O)OC2 | -1.3 | 24407* | 7.6 | -1.6 | -2.3 | -3.9
CN1CCN(c2nc(-c3ccco3)cc(C(F)(F)F)n2)CC1 | 1.2 | 17518* | 7.5 | -3.5 | -4.1 | -2.2
Cc1cccc2[nH]c(CCNC(=O)C3CCC(=O)N(CCc4cccc(F)c4)C3)nc12 (stereo unspecified) | -2.1 | 4736 | -1.7 | -2.8 | -12.4 | -4.5
COc1cccc(N2CCN(c3ccc4nnc(CCC(=O)Nc5ncccc5C)n4n3)CC2)c1 | 3.6 | 5698 | 0.0 | -1.1 | -6.8 | -0.7
O=C(Nc1ccn(Cc2c(F)c(F)c(F)c(F)c2F)n1)c1cccc(Cn2cc([N+](=O)[O-])cn2)c1 | 2.4 | 7985 | 4.6 | 0.3 | -8.2 | -4.8
CC(C)CNC(=O)C(=O)NCCC1CCCCN1S(=O)(=O)c1cccs1 (stereo unspecified) | 2.5 | 4425 | -2.1 | 2.6 | 4.6 | -0.4
COC(=O)Nc1ccc(S(=O)(=O)N(C)C)cc1 | -0.2 | 20816* | -3.7 | -0.5 | -1.9 | -2.7
CCN1CCN(c2cc(C)nc(-c3ccccc3O)n2)CC1 | -2.5 | 4586 | 3.7 | 0.2 | -3.0 | -1.2
Cc1ccc(C(=O)N(CN2CCCC2=O)c2ccccc2)cc1 | 0.7 | u | 7.3 | -19.0 | -24.5 | -27.5
O=C(Nc1nnc(SCc2cccnc2)s1)C1CC(=O)N(c2ccccc2)C1 (stereo unspecified) | 0.8 | u | 1.0 | -22.1 | -42.8 | -7.5
CCOC(=O)CSc1nc2c(sc(=S)n2-c2ccccc2OC)c(=O)n1Cc1ccco1 | -2.1 | 16526* | 16.0 | -0.9 | -5.0 | -3.4
CCc1ccc(CNC(=O)C2CC(=O)N(C3CCCC3)C2)cc1 (stereo unspecified) | 2.3 | 5610 | 2.5 | 2.1 | 5.1 | -1.4
CC(=O)NS(=O)(=O)c1ccc(NC(=S)NC(=O)Cc2ccccc2)cc1 | -1.8 | 4283 | -0.6 | -0.8 | -2.6 | -3.9
Cc1ccc(-c2nc(C(=O)NCCCN3CCOCC3)cc3c2[nH]c2ccccc23)cc1 | 17.4 | 6024 | -4.2 | -0.3 | -17.0 | -6.8
CC(C)c1ccc(-c2nnn(CCC(=O)O)n2)cc1 | -2.4 | 16264* | 13.6 | 0.2 | -0.2 | -1.5
O=C(O)CN1C(=O)/C(=C/c2ccccc2Cl)Oc2ccccc21 | 129.9* | 3664 | 17.1 | -5.5 | -15.4 | -1.7
CC1(C)Cc2c(c(N3CCCC3)nc3sc4c(N5CCN(CCO)CC5)ncnc4c23)CO1 | 9.7 | 10075 | 33.3* | 2.9 | -2.1 | 0.6
CCOc1ccc(/C=N/NC(=O)C(=O)NCc2ccco2)cc1 | -1.1 | 2545 | 33.1* | 0.2 | 3.8 | 2.7
C=C(C)Cn1c2ccc(NC(=O)NCc3ccc(F)cc3)cc2c(=O)n1C | 189.7* | 3835 | 7.1 | 0.4 | -3.0 | -3.6
COc1ccc(OCC(O)CNC(=O)c2ccc(Br)cc2)cc1 (stereo unspecified) | 0.1 | 21623* | -1.8 | 2.8 | 6.0 | -6.2
O=C(c1cc(Cl)c(=O)n(Cc2ccc(Cl)cc2)c1)N1CCOCC1 | -1.3 | u | 19.1 | u | 7.4 | u
CC(C)(C)c1ccc(C(=O)N2CCC2(C)C(=O)NS(=O)(=O)c2ccccc2Cl)cc1 (stereo unspecified) | 0.2 | 3990 | 2.6 | -0.2 | -0.5 | -4.3
COc1ccc(/C(N)=N/OC(=O)C2CCCCC2)cc1 | 0.1 | 7258 | -4.5 | -0.7 | -6.4 | -0.3
CC(Oc1ccc(Br)cc1)C(=O)NCC(c1cccs1)N1CCOCC1 (stereo unspecified) | -0.8 | u | 8.6 | -0.5 | -4.6 | -5.5
